High-throughput results (PubChem BioAssay)
Rab9 promoter act: activates the Rab9 promoter; 320,000 compounds, 2.8% hits; AID 485297; Huh7 Rab9 promoter-luciferase reporter, luminescence, 24 h; Potency, µM (series often up to 9.22 µM), inactives show top-dose activation, negative = inhibition, actives largely listed as activators; also: % of control where 0% means no effect; nearly all actives have a fitted effect of over 60% in size
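Luciferase signal after 10 min detection reagent at ambient indicates Rab9 promoter upregulation; stably transfected Huh7 cells were treated 24 h with compound in DMSO at 37 °C, 5% CO2.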
ELG1 genotoxic: induces genotoxicity in HEK293T cells with luciferase-tagged ELG1 | HEK293T ELG1-luciferase reporter, luminescence, 16 h | Potency, µM (highest dose often 46 µM), inactives show top-dose activity change, positive = activation, actives largely listed as activators | 330,000 compounds, 1.3% hits; also: % of control where 0% means no effect; nearly all actives have a fitted effect of over 60% in size
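DMSO vehicle served as control against compound-treated ELG1-luciferase HEK293T cells; exposure lasted 16 hr at 37 °C and 5% CO2, followed by ONE-Glo luminescence detection after 30 min.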
FLuc counter: inhibits or activates purified firefly luciferase, miR-21 counter-screen; purified FLuc, Km substrates, luminescence inhibition; P08659; Potency, µM (highest dose often 57.5 µM), without a hit: at the highest dose activity change, negative = inhibition, actives largely listed as inhibitors; 360,000 compounds, 6.9% hits;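 also: plate controls were vehicle for no effect and reference inhibitor for full effect; nearly all actives have a fitted effect of over 55% in size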
Target sequence (P08659 whole entry, looked up): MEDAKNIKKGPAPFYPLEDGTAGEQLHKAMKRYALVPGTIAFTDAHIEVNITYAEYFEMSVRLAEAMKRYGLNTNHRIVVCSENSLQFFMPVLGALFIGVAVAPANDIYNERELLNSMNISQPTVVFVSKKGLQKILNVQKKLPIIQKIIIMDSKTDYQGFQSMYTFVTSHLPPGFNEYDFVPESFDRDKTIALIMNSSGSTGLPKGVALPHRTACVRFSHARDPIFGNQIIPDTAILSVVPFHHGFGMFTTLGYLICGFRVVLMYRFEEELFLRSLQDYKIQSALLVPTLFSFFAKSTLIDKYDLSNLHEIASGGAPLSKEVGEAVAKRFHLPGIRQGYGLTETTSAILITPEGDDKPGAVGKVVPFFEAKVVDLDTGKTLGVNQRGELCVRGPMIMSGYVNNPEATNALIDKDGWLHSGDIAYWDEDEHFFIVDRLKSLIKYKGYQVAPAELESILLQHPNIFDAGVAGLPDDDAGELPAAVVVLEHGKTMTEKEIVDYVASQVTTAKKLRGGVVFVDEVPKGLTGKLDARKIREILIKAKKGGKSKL
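Purified P. pyralis luciferase, 10 nM final, with Km-level 10 uM D-luciferin and 10 uM ATP in 50 mM Tris acetate pH 7.5, 10 mM Mg acetate, 0.01% Tween-20, 0.05% BSA; 6-point qHTS titration about 60 µM downward; luminescence read.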
KinaseGlo FLuc: counter-screen: inhibitors of Kinase-Glo firefly luciferase | 200,000 compounds, 0.28% hits | Kinase-Glo luciferase, ATP luminescence, 8 min | Q27757 | Potency, µM (highest dose often 38.3 µM), for the others: at the top dose activity change, negative = inhibition, most hits filed as inhibitors | AID 1379; also: % is scaled to controls: 0 for no effect and ±100 for the full control effect; nearly all actives have a fitted effect of over 60% in size
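Recombinant Kinase-Glo luciferase, 10 uM ATP (linear range), luciferin; imidazole pH 7.2 / KCl / MgCl2 / Tween / BSA buffer; 8 min RT; luminescence.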
SMN2 splice up: increases expression of the SMN2 splice variant; HEK293 SMN2-luciferase splicing reporter, luminescence, 30-36 h; Potency, µM (top dose mostly 46.1 µM), for the others: top-dose activity change, positive = activation, actives largely listed as activators; 210,000 compounds, 2.8% hits; AID 1458; also: % of control where 0% means no effect; nearly all actives have a fitted effect of over 55% in size
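HEK293 cells carry an SMN2 minigene-luciferase reporter in which exon 7 inclusion puts luciferase in frame. Cells were seeded at 2000 cells/well, attached for 10-12 hours, then exposed to compounds for 30-36 hours at 37C before ONE-Glo luminescence.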
NPC1 prom act: NPC1 promoter activation; Huh7 NPC1 promoter luciferase reporter, 24 h; 320,000 compounds, 2.4% hits; AID 485313; Potency, µM (series often up to 9.22 µM), for inactives: top-dose activation, usual class: activators; also: % of control where 0% means no effect; nearly all actives have a fitted effect of over 60% in size
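Huh7 cells stably carrying NPC1 promoter–luciferase, plated in Opti-MEM with 10% FBS for 2 h, were exposed to compound in DMSO for 24 h at 37 °C; luciferase reagent was added for 10 min and luminescence read.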
An asterisk follows results filed as active; [ ] = dose if it differs, or a comment. Only some compounds are listed: those with a hit (about 7.3% of all), similar ones and a draw of the others. Calls follow the shape of the dose curve; as a rule, active = well fitted curve in the direction sought with a large enough effect; inconclusive = small, poorly fitted or top-dose-only effect, or another doubt; inactive = no such curve, though single readings can be large; an effect the other way counts as inactive or inconclusive. Potency is read from the fitted curve at half-maximal effect.

Results for CC(=O)Nc1c(C)nn(-c2ccccc2)c1N1CCC(C(=O)Nc2ccccc2C(F)(F)F)CC1 ?
FLuc counter: -11.7%

What do the screens show for `Cc1cc(C)c2nc(N3CCC(C(=O)NCc4ccccn4)CC3)sc2c1`?
Rab9 promoter act: 20.6%; ELG1 genotoxic: 1.1%; FLuc counter: 16.9µM*; KinaseGlo FLuc: -1.9%; SMN2 splice up: -31.8%; NPC1 prom act: 11.5%

What do the screens show for `COc1ccc(C(=O)NCCSc2ccccc2)cc1`?
Rab9 promoter act: 0.355µM*; ELG1 genotoxic: 2.59µM*; FLuc counter: 1.51µM*; KinaseGlo FLuc: -8.5%; SMN2 splice up: 2.82µM*; NPC1 prom act: 0.355µM*

How did CCOC(=O)c1c(C)oc2ncnc(Nc3ccc(F)cc3Cl)c12 do in these assays?
FLuc counter: -4.4%

What do the screens show for `CCOC(=O)c1ccc(NC(=O)c2ccc(=O)n(Cc3cccc(C)c3)c2)cc1`?
FLuc counter: -0.4%

What do the screens show for `Cc1ccc(S(=O)(=O)O[C@H]2CC(C(C)(C)C)CC[C@@H]2c2ccccc2)cc1` (stereo partly drawn)?
KinaseGlo FLuc: -5.5%[7.66 µM]; SMN2 splice up: 0.2%[9.22 µM]

Results for O=C(N/N=C/c1cc(Br)c(O)c(Br)c1)c1cccc(C(F)(F)F)c1 ?
Rab9 promoter act: -2.6%; ELG1 genotoxic: 2.3%; FLuc counter: inconclusive; KinaseGlo FLuc: 4.1%; SMN2 splice up: -23.0%; NPC1 prom act: 1.1%

Results for Clc1ccccc1OCc1nc(-c2ccncc2)no1 ?
Rab9 promoter act: 2µM*; ELG1 genotoxic: inconclusive; FLuc counter: 10.7µM*; KinaseGlo FLuc: 1.9%; SMN2 splice up: 12.6µM*; NPC1 prom act: 2.82µM*

How did O=C(Cc1ccccc1)c1ccc2c(c1)OCCO2 do in these assays?
Rab9 promoter act: 2.82µM*; ELG1 genotoxic: 18.3µM*; FLuc counter: 8.49µM*; KinaseGlo FLuc: -14.7%; SMN2 splice up: inconclusive; NPC1 prom act: 2.51µM*

How did Cc1ccc(CC(=O)c2ccc(Cl)cc2)cc1 do in these assays?
Rab9 promoter act: inconclusive; ELG1 genotoxic: inconclusive; FLuc counter: 4.78µM*; NPC1 prom act: inconclusive

What do the screens show for `O=C(/C=C\Nc1cccc(F)c1)c1cccs1`?
Rab9 promoter act: 3.98µM*; ELG1 genotoxic: inconclusive; FLuc counter: 0.849µM*; KinaseGlo FLuc: -23.3%; SMN2 splice up: 6.31µM*; NPC1 prom act: 3.98µM*

Results for O=C(CCCC(=O)OCC(=O)c1ccc(Cl)cc1Cl)Nc1cc(C(F)(F)F)ccc1Cl ?
Rab9 promoter act: -2.8%; ELG1 genotoxic: 0.1%; FLuc counter: 3.79µM*; KinaseGlo FLuc: -6.6%; SMN2 splice up: -1.9%; NPC1 prom act: 0.9%

Results for COCc1nnc(NC(=O)c2cccc(NC(=O)c3ccccc3)c2)s1 ?
Rab9 promoter act: 16.0%; ELG1 genotoxic: -0.6%; FLuc counter: 19µM*; NPC1 prom act: 13.1%

How did CC(=O)Nc1ccc(/C=C/c2ccc3cccc([N+](=O)[O-])c3n2)cc1 do in these assays?
Rab9 promoter act: -1.0%; ELG1 genotoxic: -2.6%; FLuc counter: inconclusive; NPC1 prom act: 16.6%

How did COc1ccc(NC(=O)Cn2c(SCc3cccc(Cl)c3)nc3ccncc32)c(OC)c1OC do in these assays?
FLuc counter: inconclusive; SMN2 splice up: 6.0%

What do the screens show for `COc1ccc(NC(=O)CC2C(=O)N(c3ccccc3)C(=O)N2CCc2sccc2C)cc1` (stereo not drawn)?
FLuc counter: -14.5%; SMN2 splice up: 13.8%

How did Cc1cccc(C(=O)Nc2ccccc2OCc2cc(=O)n3ccccc3n2)c1 do in these assays?
FLuc counter: -0.2%

How did COc1ccc(C(=O)OCC(=O)c2cc(OC)ccc2OC)c(OC)c1 do in these assays?
Rab9 promoter act: 0.4%; ELG1 genotoxic: 1.5%; FLuc counter: inconclusive; KinaseGlo FLuc: 0.6%; SMN2 splice up: -6.5%; NPC1 prom act: 1.8%

What do the screens show for `Nc1cccc(-c2cc3ccccc3oc2=O)c1`?
Rab9 promoter act: -1.2%; ELG1 genotoxic: inconclusive; FLuc counter: 19µM*; KinaseGlo FLuc: -2.9%; SMN2 splice up: 21.7%; NPC1 prom act: 15.3%

How did Cc1nn(C)c(C)c1/C=C/C(=O)c1ccccc1 do in these assays?
Rab9 promoter act: 3.55µM*; ELG1 genotoxic: 16.4µM*; FLuc counter: 19µM*; KinaseGlo FLuc: -5.4%; SMN2 splice up: -35.9%; NPC1 prom act: inconclusive

How did N/C(=N\NC(=O)c1ccc(F)cc1)c1cc2ccccc2oc1=O do in these assays?
Rab9 promoter act: -0.9%; ELG1 genotoxic: 1.5%; FLuc counter: -7.0%; KinaseGlo FLuc: 0.3%; SMN2 splice up: 1.8%; NPC1 prom act: 4.9%

How did CCOC(=O)c1ccccc1N/C=C/C(=O)c1cccs1 do in these assays?
Rab9 promoter act: inconclusive; ELG1 genotoxic: 2.4%; FLuc counter: inconclusive; NPC1 prom act: 11.3%

What do the screens show for `COc1ccccc1-c1noc(-c2ccccc2C(=O)Nc2cccnc2)n1`?
Rab9 promoter act: -3.3%; ELG1 genotoxic: -5.1%; FLuc counter: 15.1µM*; KinaseGlo FLuc: -15.6%; SMN2 splice up: 23.7%; NPC1 prom act: -3.8%

Results for NC(=O)c1ccc(CSc2nc3ccccc3s2)cc1 ?
Rab9 promoter act: 2.82µM*; ELG1 genotoxic: inconclusive; FLuc counter: inconclusive; NPC1 prom act: inconclusive

How did COc1ccc(N(C)S(=O)(=O)c2cccc(C(=O)OC(C(=O)Nc3cc(C)cc(C)c3)c3ccccc3)c2)cc1 (stereo not drawn) do in these assays?
Rab9 promoter act: -1.7%; ELG1 genotoxic: -1.8%; FLuc counter: 5.7%; KinaseGlo FLuc: 2.3%; SMN2 splice up: 15.8µM*; NPC1 prom act: 12.4%

Results for CC(=O)c1cccc(N=C2NC(=O)CS2)c1 ?
Rab9 promoter act: 2.5%; ELG1 genotoxic: -0.8%; FLuc counter: 1.3%; KinaseGlo FLuc: 16.5%; SMN2 splice up: -6.9%; NPC1 prom act: 2.3%

Results for O=C(N/N=C/c1coc2ccccc2c1=O)c1ccc(Cl)cc1 ?
Rab9 promoter act: 17.8%; ELG1 genotoxic: -9.4%; FLuc counter: -5.7%; NPC1 prom act: 0.7%

What do the screens show for `Cc1noc(C)c1S(=O)(=O)NCCc1csc2nc(-c3ccc(Cl)cc3)nn12`?
FLuc counter: -2.3%

How did Cc1cc(C)c2c(=O)cc(C(=O)Nc3ccc(S(=O)(=O)Nc4onc(C)c4C)cc3)oc2c1 do in these assays?
FLuc counter: inconclusive; SMN2 splice up: -2.1%

How did COCCn1c(/C=C/c2ccccc2)nc2ccccc21 do in these assays?
Rab9 promoter act: 2µM*; ELG1 genotoxic: inconclusive; FLuc counter: 1.69µM*; KinaseGlo FLuc: inconclusive; SMN2 splice up: 11.2µM*; NPC1 prom act: 2.24µM*

How did CCOc1ccccc1N(CC(=O)NCCSc1ccccc1)S(=O)(=O)c1ccccc1 do in these assays?
FLuc counter: -6.6%; SMN2 splice up: 6.2%
